Pf growth 48h: inhibits P. falciparum growth in the first generation, 48 h; P. falciparum luciferase growth in erythrocytes, 48 h; Potency, µM (doses to about 28.7 µM), for the others: top-dose activity change, negative = inhibition, usual class: inhibitors; actives 5.9% (n = 310,000); AID 504832; also: potency is read from the fitted curve at half-maximal effect; % is scaled to controls: 0 for no effect and ±100 for the full control effect
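Read-out is firefly luciferase luminescence from an integrated reporter in P. falciparum, so falling signal marks reduced parasite growth. Infected erythrocytes were at 2% hematocrit and 0.1% parasitemia (final) in Albumax-supplemented RPMI 1640.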
Pf growth 96h: inhibits malaria parasite growth, 96 h; P. falciparum luciferase reporter growth, 96 h; Potency, µM (highest dose often 28.7 µM), inactives show top-dose activity change, negative = inhibition, hits mostly inhibitors; actives 6.9% (n = 320,000); also: potency is read from the fitted curve at half-maximal effect; % is scaled to controls: 0 for no effect and ±100 for the full control effect
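P. falciparum expressing integrated firefly luciferase grown in erythrocytes (2% hematocrit, 0.05% parasitemia final) with compounds for 96 hours at 37 C, 5% CO2. Growth inhibition read as loss of luminescence after adding luciferase detection reagent.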
Cycloheximide cs: affects cycloheximide protein synthesis inhibition readout, counter-screen; cell reporter, cycloheximide protein synthesis inhibition counterscreen; actives 12% (n = 300,000); max response, %; in the data active = max response mostly above about 13%, no sharp cut-off; inactive = mostly below about 14%; also: read at 38.3 µM for the half of the compounds with a filed dose; 0% is about no effect
Shiga toxin inh: Shiga toxin inhibition. actives 9.2% (n = 290,000). Vero cells, Shiga toxin protein synthesis inhibition reporter. inhibition, % at 38.7 µM; in the data active = inhibition mostly above about 28%, no sharp cut-off; inactive = mostly below about 43%; also: 0% is about no effect
NS1 function inh: blocks influenza NS1 protein function; Potency, µM (series often up to 46.1 µM), for inactives: at the top dose activity, positive = more growth; actives 0.4% (n = 270,000); AID 2326; calls by dose curve; also: potency is read from the fitted curve at half-maximal effect; actives are rising curves; nearly all actives have a fitted effect of over 50% in size
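Compounds were scored for reversing the slow growth caused by influenza A NS1 in S. cerevisiae, measured by optical density at 600 nm. Assay medium contained 2% galactose at pH 6.0; NS1-free yeast of the same strain were the positive control.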
SARS PLpro yeast: inhibitors of SARS-CoV papain-like protease in yeast | actives 0.19% (n = 330,000) | AID 485353 | S. cerevisiae expressing SARS-CoV PLpro, growth rescue | Potency, µM (top dose mostly 32.9 µM), inactives show at the highest dose activity, positive = growth rescue, actives largely listed as activators; calls by dose curve; also: potency is read from the fitted curve at half-maximal effect; 0% is about no effect; nearly all actives have a fitted effect of over 55% in size
Numbers without * were called inactive; [ ] = another dose, or the depositor's remark. Rows were chosen to be rich in hits. Some 21% of all compounds tested hit in one or more screens of this group. Unless noted, calls follow the shape of the dose curve; as a rule, active = well fitted inhibition curve with a large enough effect; inconclusive = small, poorly fitted or top-dose-only effect, or another doubt; inactive = no such curve, though single readings can be large or run the other way.

Results for COc1ccccc1N1CCN(C(c2ccccc2)c2nnnn2CCc2ccccc2)CC1 (stereo not given) ?
Pf growth 48h: 10µM*; Pf growth 96h: -6%; Cycloheximide cs: 0; Shiga toxin inh: 18; NS1 function inh: -1%; SARS PLpro yeast: -19%

How did COc1ccc2[nH]cc(CCNS(=O)(=O)c3ccc(C)cc3)c2c1 do in these assays?
Pf growth 48h: 9%; Pf growth 96h: 1%; Cycloheximide cs: -1; Shiga toxin inh: 8; NS1 function inh: -4%; SARS PLpro yeast: 0%

Results for CCOc1ccc(CN(C(=O)c2cc3ccccc3oc2=O)C2CC2)cc1 ?
Pf growth 48h: 12µM*; Pf growth 96h: -9%; Cycloheximide cs: 12; Shiga toxin inh: 26; NS1 function inh: -25%; SARS PLpro yeast: -1%

How did COc1ccc(NC(=O)CSc2nnc(C)n2Cc2ccccc2)cc1 do in these assays?
Pf growth 48h: 23%; Pf growth 96h: -18%; Cycloheximide cs: 1; Shiga toxin inh: 4; NS1 function inh: -1%; SARS PLpro yeast: 11%

What do the screens show for `COc1ccc(-c2c(C)oc3c(CN4CCOCC4)c(O)ccc3c2=O)cc1`?
Pf growth 48h: inconclusive; Pf growth 96h: inconclusive; Cycloheximide cs: 4; Shiga toxin inh: 3; NS1 function inh: 0%; SARS PLpro yeast: -1%

How did COc1ccc(-c2cc(C(F)(F)F)nc(SCC(=O)Nc3sc4c(c3C#N)CCC4)n2)cc1 do in these assays?
Pf growth 48h: 4.1µM*; Pf growth 96h: 1.7µM*; Cycloheximide cs: -2; Shiga toxin inh: 10; NS1 function inh: 13%; SARS PLpro yeast: 5%

What do the screens show for `CCOC(=O)c1cnn(-c2nc(-c3cccc(F)c3)cs2)c1C(F)(F)F`?
Pf growth 48h: 48%; Pf growth 96h: 65%; Cycloheximide cs: 1; Shiga toxin inh: 22; NS1 function inh: 6%; SARS PLpro yeast: -13%

How did CC(C)COC(=S)Nc1ccccc1 do in these assays?
Pf growth 96h: -26%; Cycloheximide cs: 32*; Shiga toxin inh: 17; NS1 function inh: 7%; SARS PLpro yeast: 28%

Results for OC(c1cc(C(F)(F)F)nc2c(C(F)(F)F)cccc12)C1CCCCN1 (stereo not given) ?
Pf growth 48h: 0.0093µM*; Pf growth 96h: 0.0037µM*

What do the screens show for `COc1cc2nc(N(C)CCCNC(=O)[C@@H]3CCCO3)nc(N)c2cc1OC`?
Pf growth 48h: -7%[12.8 µM]; Pf growth 96h: 1%[12.8 µM]

Results for O=C(c1cccc([N+](=O)[O-])c1)n1nc(-c2ccccc2)nc1NCc1ccccc1 ?
Pf growth 48h: 34%; Pf growth 96h: -27%; Cycloheximide cs: 20*; Shiga toxin inh: 48*; NS1 function inh: 1%; SARS PLpro yeast: 28%

What do the screens show for `COC[C@H]([C@@H](O)[C@@H](O)C(=O)NCC[C@@H](C)c1nc(/C=C/C[C@H]2OC3(C[C@H](O)[C@H]2C)OC([C@@H](C[C@@H](O)[C@@H](C)[C@@H](O)[C@@H](C)/C=C(C)/C(C)=C/C=C/C(C)=C\C#N)OC)[C@@H](OP(=O)(O)O)C3(C)C)co1)N(C)C` (stereo not given in full)?
Cycloheximide cs: -15; Shiga toxin inh: -10

What do the screens show for `Cc1cccc2cc(CN(C(=O)c3cnccn3)C3CCCCC3)c(Cl)nc12`?
Pf growth 48h: 4.1µM*; Pf growth 96h: inconclusive; Cycloheximide cs: -1; Shiga toxin inh: 12; NS1 function inh: -7%; SARS PLpro yeast: -9%

What do the screens show for `CCOc1ccccc1N(CC(=O)N1CCCC1)S(C)(=O)=O`?
Pf growth 48h: -1%; Pf growth 96h: -6%; Cycloheximide cs: -1; NS1 function inh: 3%; SARS PLpro yeast: -8%

Results for CC[C@H](C)[C@H](NC(=O)OCc1ccccc1)C(=O)OCC(=O)Nc1ccc(N2CCOCC2)cc1 ?
Pf growth 48h: 1%; Pf growth 96h: -1%; SARS PLpro yeast: 2%

What do the screens show for `CC(C)COCC(O)CCC(=O)NNC(=S)Nc1ccccc1` (stereo not given)?
Pf growth 48h: 8%; Pf growth 96h: -1%; Cycloheximide cs: -2; Shiga toxin inh: -8; NS1 function inh: -2%; SARS PLpro yeast: 0%

How did CCC(=O)Nc1nc2c(c(=O)[nH]1)CCCC2 do in these assays?
Pf growth 48h: -3%; Pf growth 96h: inconclusive; Cycloheximide cs: -6; Shiga toxin inh: 14; SARS PLpro yeast: -5%

How did C/C(=N\Nc1cccc([N+](=O)[O-])c1)c1cc2ccccc2o1 do in these assays?
Pf growth 48h: 53%; Pf growth 96h: 119%; Cycloheximide cs: 40*; Shiga toxin inh: 44*; SARS PLpro yeast: 1%

Results for Cc1ccc(N2C(=O)CN(Cc3ccccc3)C2=S)cc1C ?
Pf growth 48h: inconclusive; Pf growth 96h: inconclusive; Cycloheximide cs: 8; Shiga toxin inh: -8; NS1 function inh: -1%; SARS PLpro yeast: -1%

How did O=C(NCCn1cccn1)c1ccc(OC2CCN(CCc3ccccc3)CC2)cc1 do in these assays?
Pf growth 48h: -24%; Pf growth 96h: 0%; Cycloheximide cs: 14*; Shiga toxin inh: 29*; NS1 function inh: -2%; SARS PLpro yeast: 0%

What do the screens show for `C/C(CC(=O)NC1CCCCC1)=N\NC(=O)c1ccccn1`?
Pf growth 48h: 80%; Pf growth 96h: 10%; Cycloheximide cs: 39*; Shiga toxin inh: 64*; NS1 function inh: -5%; SARS PLpro yeast: 1%

What do the screens show for `CC1(C)Cc2c(ccc3ccccc23)C(=O)N1`?
Pf growth 48h: inconclusive; Pf growth 96h: inconclusive; Cycloheximide cs: 11*; Shiga toxin inh: 16; NS1 function inh: -10%; SARS PLpro yeast: -7%

What do the screens show for `COc1cccc(-c2cc(C(=O)N3CCN(c4ncccn4)CC3)c3ccccc3n2)c1`?
Pf growth 48h: inconclusive; Pf growth 96h: -23%; Cycloheximide cs: 19*; Shiga toxin inh: 59*; NS1 function inh: 4%; SARS PLpro yeast: 0%

What do the screens show for `Cn1c(=O)c2c(SCc3ccccn3)nc(CC(C)(C)C)nc2n(C)c1=O`?
Pf growth 48h: 12µM*; Pf growth 96h: inconclusive; Cycloheximide cs: 1; Shiga toxin inh: 1; NS1 function inh: -17%; SARS PLpro yeast: 2%

What do the screens show for `CC(=O)c1c(C(=O)O)[nH]c(C(=O)O)c1C`?
Pf growth 48h: 15%; Pf growth 96h: -12%; Cycloheximide cs: -3; Shiga toxin inh: -10; SARS PLpro yeast: 0%

How did Fc1cccc(NC(=S)Nc2cccc3ccccc23)c1 do in these assays?
Pf growth 48h: -2%; Pf growth 96h: 25%; Cycloheximide cs: -2; Shiga toxin inh: -21; NS1 function inh: -13%; SARS PLpro yeast: -4%

Results for COc1ccc(C(=O)NCCCCNC(=O)c2ccc(OC)c(OC)c2)cc1OC ?
Pf growth 48h: 7%; Pf growth 96h: inconclusive; Cycloheximide cs: -2; Shiga toxin inh: -10; NS1 function inh: -4%; SARS PLpro yeast: -2%

How did C=CCNC(=S)N/N=C/c1ccc(N(CC)Cc2ccccc2)cc1 do in these assays?
Pf growth 48h: 6.6µM*; Pf growth 96h: 0%; Cycloheximide cs: 13*; Shiga toxin inh: -3; NS1 function inh: inconclusive; SARS PLpro yeast: inconclusive

What do the screens show for `COC(=O)NCC(C)OC(=O)Nc1ccc(Cl)cc1` (stereo not given)?
Pf growth 48h: -20%; Pf growth 96h: inconclusive; Cycloheximide cs: 11; Shiga toxin inh: 55*; NS1 function inh: 2%; SARS PLpro yeast: 0%

Source: PubChem
